# ± gives the standard deviation.
# System: MILI (PIWIL2) piRISC loaded with L1MC piRNA (26 nt)
# Experiment: pre-steady-state target cleavage rate (min^-1); guide: L1MC piRNA 5'p-UAACUAAAUACUAUGCAAGCUGUAGG; MIWI and MILI are mouse PIWI proteins and EfPiwi is from a freshwater sponge; tags in brackets are library labels; higher = faster piRNA-guided slicing of the target
# Conditions: auxiliary factor: 500 nM mouse GTSF1
# Method in brief: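 Cleave-'n-Seq measured uncleaved targets by sequencing after a transcribed, DNA-blocked target RNA library […] was mixed with 1 nM active affinity-purified piRISC holding one synthetic guide, with or without 500 nM GTSF1 partner protein, at 33 °C in HEPES–potassium acetate buffer for 0–8 or 0–960 min. Counts were normalised to depth and to weakly complementary targets, three trials were pooled, and k3 was capped at 0.0001 min^-1. A burst-and-steady-state fit gave the pre-steady-state cleavage rate.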
# 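Also: 1 nM active piRISC with 0.1 nM target library at 33 °C single turnover.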
row,Sequence,pre-steady-state target cleavage rate
1,UCCUGGAUGUGCUUGCAUACUAAUUAGUUA,0.00944 ± 0.0038
2,UCCUGGAUGUCCUUGCAUAGUAUUUUGUUA,0.0499 ± 0.0089
3,UCCUGGAUGUGCUUGCAUAGUAAUUACUUA,0.00537 ± 0.0033
4,UCCUGGAUGUCGAAGCAUAGUAUUUAGUUC [g2:g16:cont:t1C],0.0284 ± 0.0076
5,UCCUGGUACAGCUUGCAUAGAAUUUAGUAA,0.0567 ± 0.024
6,UCCUGGAUCAGCUUGCUAUGUAUUUAGAAA,0.00524 ± 0.0033
7,UCCUGGAACAGCUUGCAAACUAUUUAGUUA,0.0282 ± 0.0064
8,UCCUGGAACAGCUUGCAUAGUAAUUACUUA,0.023 ± 0.0082
9,UCCUGGAUCAGCUUGGUUAGUAUUUACAAA,0.00756 ± 0.0052
10,UCCUGGAUGUCGUUGCAUAGUAUUUUGUUA,0.194 ± 0.044
11,UCCUCCUACAGCUUGCAUACAUUUUAGUUA,0.00509 ± 0.0039
12,UCCUGCUACAGGAUGCAUAGUAUUUUCAAA,0.0053 ± 0.0038
13,UCCUGGAUGAGCUUGCUUAGUAUUUAGAAA,0.0548 ± 0.017
14,UCCUGGAACUCGUUGCAUAGUAUUUACAAA,0.0537 ± 0.013
15,UCCUGGAACAGGUUGCAUAGUAUUUUCAAA,0.0435 ± 0.012
16,UCCUGGAUGUCGAAGCAUAGUAUUUCGUUA,0.00855 ± 0.0046
17,UCCUGGAACAGCUUGGUAAGUAUUUAGAAA,0.0429 ± 0.015
18,UCCUCCUACACGUUGCAUAGUAUUUACAAA,0.062 ± 0.019

row,Sequence,pre-steady-state target cleavage rate
1,UCCUGGUACAGCUUGCAUUGUAUUAAGUUA,0.0503 ± 0.011
2,UCCUGGUACAGCUAGCAUAGUAUUUUCAAA,0.0662 ± 0.02
3,UCCUGGAUCAGCUUGCAUAGUUAAUAGUAA,0.0192 ± 0.0068
4,UCCUGGUACAGCUUGCUAAGUAUUUAGUAA,0.036 ± 0.012
5,UCCUGGAUGUCGAAGCAUAGUAUAAAGUUA,0.0127 ± 0.0053
6,UCCUCCUACAGCAACCAUAGUAUUUAGUAA,0.255 ± 0.043
7,UCCUGGAUCAGCUUGCAAAGAAUUUAGUUA,0.0118 ± 0.0054
8,UCCUGGAACAGCUUGCAUCAGUAUUUAGUUA,0.0151 ± 0.0061
9,UCCUGGAUCAGCUUGCAUAGUUUUUAGAAA,0.0202 ± 0.0088
10,UCCUCCUACAGCAAGCAUAGUAUUUUCAAA,0.111 ± 0.025
11,UCCUCCUACAGCUUGCAUAGUAUUAGUUA,0.273 ± 0.024
12,UCCUGGAUCAGCUUCCAUUGUAUUUAGUUA,0.0508 ± 0.0093
13,UCCUGGAUGAGCUUGCAUAGAAUAUAGUUA,0.0218 ± 0.0083
14,UCCUGGAUCAGCUACGAUAGUAUUUAGUUA,0.0475 ± 0.0093
15,UCCUGGAUGUCGAUGCAUAGUAUUUAGGUA,0.0275 ± 0.011
16,UCCUCCUACAGCUUGCAUAGUAUUUAGAAA,0.18 ± 0.028
17,UCCUGGUACUGCUUGCAUAGUAUUAAGUUA,0.15 ± 0.035
18,UCCUGGAUGUCCUUGCAUAGUAUUUACAAA,0.0869 ± 0.025

# Source: the supplement of paper PMC10338343
